From PubChem BioAssay
HCV inhibitor: blocks hepatitis C virus; hit rate 3.4% among 340,000; Huh7.5.1 HCVcc-Cre infection, luciferase reporter, 44 h; Potency, µM (doses to about 41.8 µM), for inactives: top-dose activity change, negative = inhibition, usual class: inhibitors; also: % is scaled to controls: 0 for no effect and ±100 for the full control effect
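A cell-based infection assay in which seeded cells (1,000 per well) receive test compound after 4 h, are inoculated with HCVcc-Cre at approximately 0.5 moi, and are incubated 44 h before luminescence detection.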
AMA1-RON2 inh: disrupts binding of P. falciparum AMA1 to RON2; AlphaScreen AMA1-biotinylated RON2 peptide binding; Potency, µM (series often up to 58.2 µM), for the others: top-dose activity change, negative = inhibition, actives largely listed as inhibitors; hit rate 0.2% among 360,000; AID 720542;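 also: 0% = vehicle wells and -100% = peptide control; nearly all actives have a fitted effect of over 45% in size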
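AMA1 (3D7) with his tag at 25 nM final met compounds first, then biotinylated RON2 peptide at 25 nM; detection used donor plus acceptor beads, 10 µg/mL apiece, read by AlphaScreen after 30 min at room temperature.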
SARS PLpro yeast: SARS-CoV PLP inhibition in yeast | hit rate 0.19% among 330,000 | S. cerevisiae expressing SARS-CoV PLpro, growth rescue | Potency, µM (series often up to 32.9 µM), without a hit: top-dose activity, positive = growth rescue, usual class: activators | AID 485353; calls by dose curve; also: 0% is about no effect; nearly all actives have a fitted effect of over 55% in size
Pf growth 96h: P. falciparum growth inhibition at 96 hours; P. falciparum luciferase reporter growth, 96 h; Potency, µM (top dose mostly 28.7 µM), without a hit: top-dose activity change, negative = inhibition, most hits filed as inhibitors; hit rate 6.9% among 320,000; AID 504834; also: % is scaled to controls: 0 for no effect and ±100 for the full control effect
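Plates of compound plus infected erythrocytes (2% hematocrit, 0.05% parasitemia final) incubate 96 hours, 37 C, 5% CO2. Detection reagent added; reduced luminescence from the parasites' luciferase reporter flags inhibition.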
NS1 inh: influenza NS1 inhibition. hit rate 0.4% among 270,000. Potency, µM (highest dose often 46.1 µM), without a hit: top-dose activity, positive = more growth; calls by dose curve; also: actives are rising curves; nearly all actives have a fitted effect of over 50% in size
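Recovery from NS1-induced slow growth read by OD600 in budding yeast switched to galactose assay medium (pH 6.0, -URA) at 1:100 dilution. Compound 23 nl per well; the matching strain lacking NS1 serves as control.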
Pf growth 48h: inhibits P. falciparum growth in the first generation, 48 h | P. falciparum luciferase growth in erythrocytes, 48 h | Potency, µM (highest dose often 28.7 µM), inactives show at the top dose activity change, negative = inhibition, hits mostly inhibitors | hit rate 5.9% among 310,000 | AID 504832; also: % is scaled to controls: 0 for no effect and ±100 for the full control effect
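Parasite viability was followed by luminescence of a genomically integrated firefly luciferase. Cultures held 0.1% parasitemia at 2% hematocrit (final), incubated under 5% CO2 at 37 C.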
Numbers without * were called inactive; i = inactive; ? = inconclusive; . = no result given; [ ] = dose if it differs, or a comment. An excerpt weighted towards active compounds, which were near 12% of everything screened. Unless noted, calls follow the shape of the dose curve; as a rule, active = well fitted curve in the direction sought with a large enough effect; inconclusive = small, poorly fitted or top-dose-only effect, or another doubt; inactive = no such curve, though single readings can be large; an effect the other way counts as inactive or inconclusive. Potency is read from the fitted curve at half-maximal effect.

SMILES	HCV inhibitor	AMA1-RON2 inh	SARS PLpro yeast	Pf growth 96h	NS1 inh	Pf growth 48h
COc1ccc(CCN=C(C)C2=C(O)C(c3ccccc3)OC2=O)cc1OC (configuration not stated)	-30%	-3%	-1%	?	-3%	54%
Cc1cccc(Oc2ccc(S(=O)(=O)N3CCCCC3)cc2N)c1	13µM*	4%	-6%	8%	.	?
COC(=O)c1cc(S(=O)(=O)Nc2cccc(-c3cnco3)c2)oc1C	4%	-5%	2%	0%	2%	.
OC(CNCc1ccccc1)(c1ccc(F)cc1)c1ccc(F)cc1	-3%	1%	1%	2.1µM*	0%	4.7µM*
Cc1c(O)ccc(C(=O)CN2CCN(Cc3ccc4c(c3)OCO4)CC2)c1O	2%	-2%	-10%	12µM*	12%	-24%
CS(=O)(=O)c1ccc(-c2cccc(NC(=O)COc3ccccc3)c2)nn1	-6%	2%	3%	35%	0%	28%
COc1cc(-c2nnc(CSc3nnc(Nc4ccc(Oc5ccccc5)cc4)s3)o2)cc(OC)c1OC	5.6µM*	19%	16%	?	26%	?
Nc1c(C(=O)OCC2CCCO2)c2nc3ccccc3nc2n1C1CCCC1 (configuration not stated)	?	-6%	-6%	8%[5.75 µM]	-204%	10µM*
Cc1c(-c2cccc(Cl)c2)nc2ccccc2c1C(=O)OCC(=O)Nc1ccc2c(c1)OCO2	?	-23%	0%	2.1µM*	10%	?
Cc1ccc(C2=NN=C(NC(=O)CSc3nncn3C)SC2)cc1	?	66%	-2%	36%[5.75 µM]	6%	?
CN(C)C(CNC(=O)c1ccccc1OCc1ccc(Cl)cc1)c1ccco1 (configuration not stated)	18µM*	-4%	-6%	?	.	?
O=C(c1ccc2c(c1)OCCO2)N1CCCC(CNS(=O)(=O)c2cccs2)C1 (configuration not stated)	-1%	2%	1%	14%	-5%	-3%
COc1ccccc1Nc1nc(-c2c(C)[nH]c3ccccc23)cs1	?	-2%	6%	2.3µM*	?	5.2µM*
O=C(CCc1n[nH]c(=O)[nH]c1=O)Nc1cccc([N+](=O)[O-])c1	-1%	3%	-3%	-2%	.	-6%
NC(=O)Cn1cc(/C=N/NC(=O)c2ccc(Cn3cc(Cl)cn3)o2)c(-c2ccccc2)n1	8%	5%	3%	-18%	7%	4%
O=C(CSc1nnnn1-c1ccc(F)cc1)Nc1ccccc1F	-1%	1%	1%	8.3µM*	-5%	24%
O=c1c2cc(Br)ccc2nc(-c2ccccc2)n1O	14%	74%	-8%	-5%	-96%	.
Cc1ccc(N=Nc2c(O)n(CN3CCOCC3)c3ccccc23)cc1	-12%	-7%	-6%	i	-10%	-1%
C[C@@H](NC(=O)[C@@H]1Cc2ccccc2CN1C(=O)OC(C)(C)C)C(=O)NC1CCCCC1	-6%	13%	0%	13µM*	23%	?
CC(C)c1ncc(C(O)c2ccccc2)n1C (configuration not stated)	15%	16%	1%	22%	-2%	8%
Cc1cccc(NC(=S)N2N=CCC2c2ccccc2)c1 (configuration not stated)	-20%	31%	-1%	?	1%	.
CN(C)CCCNc1c2c(nc3cc(-c4cccc(F)c4)nn13)CCC2	4%	9%	0%	-6%	2%	7%
CCOc1ccc(CCNC(=O)c2cc3sccc3n2CC)cc1OCC	7.9µM*	-26%	.	0%	-19%	?
CC(=O)Nc1ccc(S(=O)(=O)NC2=C(N3CCN(C)CC3)C(=O)c3ccccc3C2=O)cc1	-26%	9%	-1%	?	7%	?
COc1ccc(OC)c(-c2csc(N(CC3CCCO3)C(=O)C3CCCCC3)n2)c1 (configuration not stated)	?	-4%	0%	-25%	0%	2.9µM*
SMILES	HCV inhibitor	AMA1-RON2 inh	SARS PLpro yeast	Pf growth 96h	NS1 inh	Pf growth 48h
C=CCc1ccccc1OCC(O)CNC(C)C (configuration not stated)	?	10%	0%	?	-1%	13µM*
CCCN(CCC)CC(=O)Nc1cccc2c1OCO2	?	7%	3%	12µM*	-3%	2%
COc1ccc(CC(=O)Nc2ccccc2C(=O)NCCc2ccccc2)cc1	?	-2%	7%	12µM*	-16%	?
CCOc1ncccc1C(=O)N1CCN(S(=O)(=O)c2cccs2)CC1	1%	-9%	8%	1%	.	9%
COc1ccccc1NC(=O)CCc1nnc2ccc(N3CCC4(CC3)OCCO4)nn12	6%	7%	5%	?	-1%	14%
COc1ccc(-c2cc(C(F)(F)F)nc(SCC(=O)NCc3cccs3)n2)cc1	-8%	4%	-6%	?	15%	12µM*
COc1ccc(CNc2ncnc3cc(Cl)ccc23)cc1OC	?	1%	-1%	6%	-3%	11%
CCOC(=O)c1ccc(NC(=S)NC(=O)COc2ccccc2)cc1	16%	38%	19%	18%	6%	9%
COc1ccc(S(=O)(=O)N2CCCCC2)cc1NC(=O)c1ccc2ccccc2n1	?	3%	-1%	-1%	19%	0%
CCOC(=O)c1c(C)n(C)c2ccc(OC(C)=O)cc12	?	5%	-29%	?	-4%	21%
O=C(NC1=NCCS1)c1cccc(S(=O)(=O)N2CCc3ccccc32)c1	?	38%	0%	-18%	-9%	?
Cc1cc(OCc2cc(C(=O)N3CCN(C)C(=O)[C@@H]3C)no2)cc(C)c1Cl	13µM*	-10%	-3%	?	-7%	?
CN(C)Cc1c(O)ccc2c(-c3ccccc3)cc(=O)oc12	0%	-9%	-1%	9.3µM*	-6%	-9%
CN(Cc1ccccc1)c1nc2c(c(=O)[nH]c(=O)n2C)n1CCOc1ccccc1	?	-6%	0%	?	-63%	9.3µM*
O=C(O)/C=C\C(=O)Nc1ccccc1C#Cc1ccc(Br)cc1	4.5µM*	1%	-29%	62%	-34%	24%
Cc1oc(-c2ccc(Cl)cc2)nc1CN1CCC(C(=O)NCc2cccnc2)CC1	14µM*	-4%	-2%	0%	-1%	-36%
COc1ccc2nc(NCN3C(=O)c4ccccc4C3=O)sc2c1	.	.	.	.	-4%	.
